Source: PubChem BioAssay AID493078 (National Center for Advancing Translational Sciences (NCATS), 2011)
This is one part of the list. Records with an inconclusive call do not appear. The source made the active and inactive calls. Calls come from the whole dose curve; as a rule, active = well fitted activation curve with a large enough effect; inconclusive = small, poorly fitted or top-dose-only effect; inactive = flat fitted curve, though single readings scatter.

Target: Thyrotropin-releasing hormone receptor (Homo sapiens) (UniProt P34981)
Test: qHTS for Small Molecule Agonists and Allosteric Enhancers of Human TRH Receptor: Confirmation Screen for Agonists; note: 0% is about no effect; nearly all actives have a fitted effect of over 75% in size
Details: TRHR-expressing cells, agonist activation read-out; series mostly up to 46.1 µM; activation: at the top concentration
Description: NIH Chemical Genomics Center [NCGC]
NIH Molecular Libraries Probe Centers Network [MLPCN]
Assay Submitter (PI): Marvin Gershengorn
This project aims to identify small drug-like molecules that activate (agonists) the thyrotropin releasing hormone (TRH) receptor (TRHR) or enhance its TRH-stimulated activity (allosteric enhancers). TRHR, a drug-accessible cell surface receptor expressed in specific brain regions, and its ligand TRH have been implicated in several central nervous system disorders, including depression and anxiety. Small molecule TRHR agonists or allosteric enhancers that are metabolically stable and able to cross the blood-brain barrier might serve as probes to elucidate the roles of brain TRH receptors in animal models, and might be valuable as lead compounds for the development of drugs to treat patients with central nervous system disorders.
Upon TRHR-Gq activation in TRHR cells, intracellular calcium is released from stores in the endoplasmic reticulum.
For the HTS assay freshly prepared cells are plated at a density of 2000/well in 3 ul of complete DMEM medium containing 10% serum in 1536-well plates and cultured over night at 37 C in a humidified incubator with 5% CO2. The next day, 2 ul of a no wash calcium dye (ABD Bioquest) was added to the cells and plates were incubated at room temperature for 1 hour. For the assay, assay plates were loaded into the FDSS kinetic plate reader. A 10 cycle (1 second/cycle) baseline measurement is taken and then the FDSS online 1536 pintool delivers 23 nl of compound library (as well as TRH controls) to the plate. The plate is measured for kinetically at 1 cycle/sec for 180 seconds and is considered to be the agonist portion of the assay (eg, compounds which activate a positive calcium response during this portion are flagged as potential agonists). Following the 180 second read, 1 ul of either an EC20 (positive modulation assay) is delivered by an onboard pipette head. Measurements are taken kinetically for an additional 180 seconds.
TRHR FDSS Screening Protocol
1. Reagent, 3 uL 2000 cells/well 1536 TC treated Black plate in media containing 10% FCS
2. Time, 18 hours, 33.5C 5% CO2 (cells grown at 37C)
3. Reagent, 2 uL ABD fluo-8 Ca dye
4. Time, 30 min-1.5hrs hours, Room temp (6 plates/batch)
5. Detector, EX 480/EM 530C, FDSS 10 cycles baseline (1sec/cycle)
6. Compound, 23 nL of stock solution from library
7. Detector, EX 480/EM 530C, FDSS 230 cycles (1sec/cycle) Agonist mode
8. Compound, 1 ul EC20 of TRH made up in HEPES HBSS, 10 nM final
9. Detector, EX 480/EM 530C, FDSS 100 cycles (1sec/cycle) Potentiator mode

Chain of Thyrotropin-releasing hormone receptor (Homo sapiens) (P34981 whole entry, looked up): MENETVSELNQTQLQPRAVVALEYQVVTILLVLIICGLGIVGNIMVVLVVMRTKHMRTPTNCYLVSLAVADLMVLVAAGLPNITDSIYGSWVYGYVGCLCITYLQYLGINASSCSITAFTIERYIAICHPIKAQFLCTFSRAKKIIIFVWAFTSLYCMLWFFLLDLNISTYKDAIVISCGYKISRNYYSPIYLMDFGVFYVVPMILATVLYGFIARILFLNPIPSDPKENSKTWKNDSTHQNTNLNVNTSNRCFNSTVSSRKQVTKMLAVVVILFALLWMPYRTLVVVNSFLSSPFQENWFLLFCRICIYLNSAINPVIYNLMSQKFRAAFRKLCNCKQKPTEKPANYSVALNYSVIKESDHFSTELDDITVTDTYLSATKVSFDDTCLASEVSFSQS

| Compound | activation |
| --- | --- |
| c1cnc(N2CCN(c3ccc4ccccc4n3)CC2)nc1 | -0.415% (inactive) |
